Data on 51 compounds can be found in PubChem BioAssay AID485299 (Sanford-Burnham Center for Chemical Genomics, 2010).

Each structure is given as a SMILES string. In all, about 1,000 compounds went through this assay and about 630 (63%) were called active. The set was probably picked from earlier hits. Not all results are given here. Values without a mark were called inactive.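 How the source made its calls: active means reporter signal at least 30% of the positive control's activation in two or more of four replicate wells; inactive means the rest.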

A short description of this assay: IRE1-XBP1 UPR arm activators, confirmation, cell-based, CHO-XBP1 luciferase reporter, luminescence, single concentration (AID 485299).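 Further: plate controls were DMSO negative control for no effect and tunicamycin 10 µg/mL positive control for full effect.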 The note with it: at 20 µM, active compounds read high.
On to `CCc1nn(-c2cc(Oc3cccc4ccccc34)nc(-c3ccccc3)n2)c(N)c1C#N`, for which the activation is 138% (active). Turning to `Cc1ccc(S/C(=N\S(=O)(=O)c2ccc(Cl)cc2)c2ccccc2)cc1`, the activation is 9.43%. `Cc1nc2cc(NC(=O)CSc3nc4c(C)cccc4cc3C#N)ccc2s1`: the activation was 42.3% (active). Take `CCOC(=O)C1=C(O)/C(=C/c2ccc(OCC(=O)Nc3ccc(C)cc3)cc2)N=C1C`: the activation was -1.95%. For the compound `CCc1nc(C)cn1S(=O)(=O)c1cc([N+](=O)[O-])ccc1Cl`, the activation is 55.6% (active). For the compound `Cc1cc(NC(=O)CSc2nc3cc(Cl)ccc3c(=O)n2Cc2ccco2)no1`, the activation is 55.5% (active). In the case of `COc1ccc(CNC(=O)/C(C#N)=C/c2cccc(OC)c2OC)cc1`, the activation is 40.4% (active). As for `N#CCC(=O)N/N=C/c1cn(Cc2ccc3ccccc3c2)c2ccccc12`, the activation was 87.5% (active). Consider `Cc1ccc(S(=O)(=O)N(CC(=O)N/N=C/c2ccc(F)cc2)c2cccc3cccnc23)cc1`, for which the activation was 55.3% (active). Turning to `CCOc1ccc(S(=O)(=O)Nc2cccc(C(=O)NCC3(N4CCCCC4)CCCCC3)c2)cc1`, the activation was 92.9% (active). For the compound `O=C(COC(=O)/C=C/c1cn(-c2ccccc2)nc1-c1cccnc1)Nc1ccc(Cl)cc1Cl`, the activation was 74.4% (active). In the case of `CCN1C(=O)N[C@@H](c2ccccc2)[C@H](C(C)=O)[C@H]1C`, the activation is -1.6%. As for `COC(=O)Cc1csc(/N=C/c2c(O)n(-c3cccc(C(F)(F)F)c3)c(=O)c3ccccc23)n1`, the activation is 42.5% (active). Consider `CC(=O)Nc1ccccc1Sc1ccc2c3c(cccc13)C(=O)N(c1ccc(C)cc1)C2=O`, for which the activation was 79% (active). As to `CCCc1ccc(OCc2ccc(C(=O)N/N=C/c3cccc([N+](=O)[O-])c3)o2)c(OC)c1`, the activation was 2.93%. `CCCCCCCCCCOC(=O)Cn1c(COc2ccc(C)cc2)[n+](C)c2ccccc21`: the activation is 49.2% (active). In the case of `N#CC(=C1SC=CS1)c1nc(-c2ccccc2)cs1` it was 2.43%; in that of `CCCc1nc2ccccc2c(=O)n1/N=C/c1ccc(O)c(O)c1`, 36.6% (active); in that of `Cc1ccc(-c2nnc(-c3ccc(NC(=O)c4cccs4)cc3)o2)cc1`, 213% (active). `Cc1ccc(Cc2cnc(NC(=O)/C(C#N)=C/c3ccc(-c4cccc([N+](=O)[O-])c4)o3)s2)cc1`: the activation was 217% (active). In the case of `Oc1ccc(Br)cc1/C=N/Nc1ccccn1` it was 63.7% (active). For `O=C(/C=C/c1ccccc1)c1ccccc1O`, the activation was 54.9% (active). Take `Cc1ccc(SC(=O)COc2ccc(C)c(C)c2)cc1`: the activation was 19.5%. In the case of `N#Cc1c(N)nc2c3c(sc(=N)c2c1N)NC(=O)CC3c1ccccc1Cl` (stereo unspecified) it was 0.75%; in that of `Cc1cccc(Nc2nc3c(S(=O)(=O)c4ccccc4)nnn3c3ccccc23)c1C`, 120% (active); in that of `CSc1nc(-c2ccccc2)nc(C(Cl)Cl)n1`, 29.4%. The value for `CCCc1nc2c(c(=O)c3ccccc3n2C)c(=O)n1C1CCCCCC1` was 61.8% (active); that for `CC(C)=CCCC1(C)C=Cc2c(ccc3c2[nH]c2cc(O)c(C)cc23)O1` (stereo unspecified) was 35.4% (active); that for `CCOC(=O)N1CCN(C(=O)c2nn(-c3ccc(C)cc3)c(=O)c3c2c2ccccc2n3C)CC1` was 7.78%. Regarding `O=C(Nc1ccc2nc3n(c(=O)c2c1)CCCCC3)c1ccccc1Cl`, the activation was 44.4% (active). In the case of `CCOC(=O)/C=c1\s/c(=C\c2ccc(C#N)cc2)c(=O)n1CC(=O)Nc1cccc(C)c1C` it was 11.4%. Regarding `C=CCN(CC=C)S(=O)(=O)c1ccc(C(=O)Nc2nc3c(s2)CCc2ccccc2-3)cc1`, the activation was 90.9% (active). For `CN1C(=O)/C(=C/c2ccc(C(=O)NC3CCCC3)cc2)Oc2ccccc21`, the activation was 32.3% (active). As to `C=CC[C@@H](CC(=O)N[C@@H](CO)Cc1ccccc1)C(=O)N[C@H](COC(=O)[C@H](CC=C)CC(=O)OC(C)(C)C)Cc1ccccc1`, the activation is 4.58%.

On to `COc1ccccc1N=Cc1c(O)c2ccccc2oc1=O`, for which the activation was 113% (active). With `Oc1cccc2ccc(/C=C/c3ccc(Br)s3)nc12`, the activation was 50.4% (active). Turning to `CCC1(CC)Cc2ccccc2-c2nc(CCl)[nH]c(=O)c21`, the activation was 14.5%. On to `O=C(CCCCCn1c(=S)[nH]c2cc3c(cc2c1=O)OCO3)N1CCN(c2ccc(F)cc2)CC1`, for which the activation was 10.3%.

Take `O=C(C[C@H]1C/C=C\C[C@@H](NC(=O)OCC2c3ccccc3-c3ccccc32)C(=O)O[C@@H](c2ccccc2)CNC1=O)N[C@H](CO)Cc1ccccc1`: the activation is 69.3% (active). For `N#Cc1ccccc1NC(=O)COc1c(Br)cc(Br)c2cccnc12`, the activation was 88.3% (active). Turning to `CCCCCC(=O)Nc1ccc(C(=O)N/N=C/c2ccc([N+](=O)[O-])cc2)cc1`, the activation was 66.5% (active). The value for `CN(c1cccc(NC(=O)Nc2ccc(Cl)cc2)c1)S(C)(=O)=O` was 0.25%; that for `C=CCNc1nc(N)c([N+](=O)[O-])c(NC2CCCCC2)n1` was 12.5%; that for `COc1cc(NC(=O)c2cncc(-c3ccc(C#N)cc3)c2)cc(C(=O)Nc2cccc(C(F)(F)F)c2)c1` was 129% (active). Turning to `CCOc1ccc2nc(Cl)c(C3CC(c4ccccc4)=NN3C(=O)c3cccs3)cc2c1` (stereo unspecified), the activation is 19.5%. `COc1ccc(Nc2cc(C)nc(-n3nc(C)cc3C)n2)cc1`: the activation was 28.5%. As to `CN(C)CCCN(C(=O)c1ccc(S(=O)(=O)N2CCCCCC2)cc1)c1nc2ccc(Br)cc2s1`, the activation is 71.3% (active).

Take `OC(CNCC1CCCO1)Cn1c2ccc(Br)cc2c2cc(Br)ccc21` (stereo unspecified): the activation was 44% (active). Consider `CCOC(=O)c1c(NC(=O)CNC2CCCc3ccccc32)sc(C(N)=O)c1C` (stereo unspecified), for which the activation is 34.3% (active). `OCCNc1nc(Nc2ccc(Cl)c(Cl)c2)nc2ccccc12`: the activation is 47.6% (active). Regarding `CN(C)C(=O)CCc1ccc2c3c([nH]c2c1)[C@]1(CCc2ccccc2)[C@@H](C(=O)N2CCCCC2)C[C@H](CC(=O)NCCC2=CCCCC2)C(=O)N1CC3`, the activation was 52.1% (active).
